Screening results as filed in PubChem BioAssay.
CCT modulator = changes cytosolic chaperonin activity. purified chaperonin ATPase assay, HTRF ADP detection, 30 min. activity change, % (concentration not given with the values), hits read low. 0.3% of 360,000 active; in the data active = activity change below about -30%; also: % is scaled to controls: 0 for no effect and ±100 for the full control effect
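First, chaperonin was dispensed at 40 nM or 20 nM final depending on batch activity. Next, compounds were pinned at 76 uM and ATP added at 10 uM. After 30 min at 37 °C, ADP detection reagents ran 30 min at ambient temperature.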
TDP43 rescue = TDP-43 toxicity inhibition in yeast; Potency, µM (top dose mostly 46.1 µM), inactives show at the top dose growth rescue (activation), usual class: activators; 1.8% of 410,000 active; TDP-43 expressing yeast growth rescue, BacTiter-Glo, 24 h; also: potency is read from the fitted curve at half-maximal effect; % of control where 0% means no effect; nearly all actives have a fitted effect of over 50% in size
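Galactose-induced TDP-43 yeast, OD600=0.02, compound pinned; 24 hr, 30 deg C; BacTiter-Glo luminescence for growth. Inhibitors of TDP-43 toxicity read as activators.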
Mm-Cpn inhibitor = blocks the Methanococcus maripaludis chaperonin Mm-Cpn; purified Mm-Cpn ATPase, ADP Transcreener TR-FRET; Potency, µM (titrated, usually from 76.9 µM), inactives show at the highest dose activity, negative = inhibition, usual class: inhibitors; 0.031% of 330,000 active; AID 504842; also: potency is read from the fitted curve at half-maximal effect; % is scaled to controls: 0 for no effect and ±100 for the full control effect; nearly all actives have a fitted effect of over 80% in size
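Purified archaeal Mm-CPN (25nM final) preincubated 10 min at 37degC with compound, then 10uM ATP for 30 min at 37degC; ADP measured by HTRF Transcreener TR-FRET; buffer 30 mM TRIS pH 7.4, 100mM KCl, 5mM MgCl2, 1mM DTT.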
Abeta rescue = compounds reversing amyloid beta toxicity in yeast | Potency, µM (series often up to 46.1 µM), usual class: activators | 0.063% of 410,000 active | yeast expressing A-beta42, growth rescue, OD600, 48 h; response scale: 0% DMSO, 100% iron-clioquinol control; also: potency is read from the fitted curve at half-maximal effect; nearly all actives have a fitted effect of over 55% in size
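Growth rescue measured by 600 nm absorbance after 48 h yeast culture at 30 C with compound. Values normalized between DMSO and an equimolar ferric chloride plus clioquinol control.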
FUS suppressor = FUS proteinopathy suppression in yeast. S. cerevisiae FUS-expressing, growth rescue, OD600, 24 h. Potency, µM (series often up to 76.6 µM), actives largely listed as activators. 0.24% of 390,000 active. AID 1347120;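 also: potency is read from the fitted curve at half-maximal effect; plate controls were DMSO vehicle for no effect and reference control for full effect; nearly all actives have a fitted effect of over 55% in size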
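FUS-expressing yeast, raffinose-pregrown, induced in 2% galactose minimal medium at OD 0.005; compounds in a dilution series, 24hr at 30C. Growth restoration read as absorbance at 600 nm. CP55940 positive control, DMSO negative.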
aSyn rescue = inhibitors of alpha-synuclein toxicity in yeast | 0.14% of 370,000 active | Potency, µM (doses to about 46.1 µM), without a hit: at the top dose growth rescue (activation), usual class: activators | Yeast expressing alpha-synuclein, growth rescue, BacTiter-Glo, 24 h | AID 652106; also: potency is read from the fitted curve at half-maximal effect; % of control where 0% means no effect; nearly all actives have a fitted effect of over 65% in size
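Rescue of yeast growth: cells expressing toxic alpha-synuclein, induced in galactose at OD600 0.02, incubated with compound 24 h at 30 C. ATP luminescence quantified growth; inhibitors of toxicity appear as activators.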
* marks the source's active call; other numbers are inactive results; i = inactive; ? = inconclusive; / = not tested or not shown; ! = not active in a repeat. The list is not random: actives were taken first. Their share in the collection is about 2.3%. Unless noted, calls follow the shape of the dose curve; as a rule, active = well fitted curve in the direction sought with a large enough effect; inconclusive = small, poorly fitted or top-dose-only effect, or another doubt; inactive = no such curve, though single readings can be large; an effect the other way counts as inactive or inconclusive.

SMILES | CCT modulator | TDP43 rescue | Mm-Cpn inhibitor | Abeta rescue | FUS suppressor | aSyn rescue
Cc1ccc(Sc2ncccc2[N+](=O)[O-])cc1 | 2 | ? | 0% | i | i | 15%
O=C1[C@H]2[C@H](C=CC[C@H]2C(=O)N2CCN(c3ccccc3)CC2)CCN1Cc1ccc(Cl)c(Cl)c1 | 2 | 6% | / | i | ? | ?
CCc1ccc(-c2ccc3nnc(SC)n3n2)cc1 | -1 | 16µM* | 1% | / | i | 0%
Cc1ccc(Nc2nc(N)c([N+](=O)[O-])c(N3CCOCC3)n2)cc1C | -2 | 18µM* | 2% | ? | i | 9%
CCOc1cc(C2Nc3ccccc3C(=O)N2Cc2ccco2)ccc1O (stereo not given) | / | / | / | / | / | -9%
CCN1C(=O)[C@H]2[C@@H](c3ccc(-c4ccc(Cl)c(Cl)c4)c(OC)c3)N3CCCC[C@@]3(C(=O)OC)[C@H]2C1=O | -1 | 3% | -5% | i | 25µM* | ?
Cc1ccc2cc(C3CC(c4ccco4)=NN3C(=O)CCCC(=O)O)c(Cl)nc2c1 (stereo not given) | 0 | -6% | 0% | i | i | 0%
COC(=O)c1c(-c2ccc(OC)cc2)oc2ccccc12 | -2 | 6% | -5% | i | i | 7%
COc1cccc(Cn2nc(SC)c(S(=O)(=O)c3ccccc3)c2N(C(C)=O)C(C)=O)c1 | / | 20µM* | / | i | i | /
O=C(O)c1ccc(COc2ccc3ccccc3c2/C=C2/NC(=O)N(c3ccccc3)C2=O)cc1 | -4 | 4% | -1% | i | 35µM* | -1%
COc1ccccc1N1CCN(C(=O)C2c3ccccc3Oc3ccccc32)CC1 | -3 | ? | 1% | i | i | 20µM*
COc1ccccc1NS(=O)(=O)c1ccc2ccccc2c1 | -2 | 20µM* | 0% | i | i | 26%
COC(=O)[C@]12C[C@H](CC(=O)N3CCC(c4ccccc4)CC3)C(=O)N(CCC3=CCCCC3)C1=C[C@H](C1CCCC1)O[C@@H]2C | / | / | / | / | i | /
CC(C)(C)c1ccc(S(=O)(=O)N2CCCC(C(=O)NCc3cccs3)C2)cc1 (stereo not given) | / | / | / | / | i | /
CCNC(=O)Nc1ccc2c(c1)C(=O)N(C)[C@H]1CC[C@@H](CC(=O)NCCN3CCCC3)O[C@@H]1CO2 | / | / | / | / | i | /
CC(=C\C=O)/C(C)=C/CC[C@@H]1O[C@@H]2C[C@@H]3O[C@](C)(C[C@H]4C[C@H](O)[C@@H]5O[C@@H]6C[C@H](O)[C@@H](C)O[C@@]6(C)CC[C@H]5O4)[C@@H](O)CC[C@@]3(C)O[C@H]2[C@@H](O)[C@@H]1C | / | / | / | / | i | /
Cc1cccnc1Nc1nc(-c2ccccc2)cs1 | -3 | 16µM* | -3% | i | i | -42%
Cc1ccc(C)c(CNS(=O)(=O)c2ccc3c(c2)C(C)(C)C(=O)N3C)c1 | -34* | ? | -2% | i | i | 3%
OC1Cc2ccccc2C1Nc1cccc(C(F)(F)F)c1 (stereo not given) | 0 | 13µM* | / | i | / | ?
O=c1c2ccccc2ncn1CCCSc1ccccc1 | 2 | 13µM* | 1% | i | i | 13%
CC(C)c1cc(C(=O)Nc2cccc(Cl)c2)no1 | 0 | -17% | 2% | i | i | 0%
CCOC(=O)c1cccc(NS(=O)(=O)c2ccc3[nH]c4c(c3c2)CCCC4)c1 | / | 19% | / | i | i | /
CC(=O)Nc1nc(-c2ccc([N+](=O)[O-])cc2)cs1 | -3 | 10% | -2% | i | i | 6%
CC(C)c1nnc(NC(=O)CCC(=O)N2CCN(Cc3ccccc3)CC2)s1 | -43* | 2% | -1% | i | i | -7%
CCOc1ccc(NC(=O)CSc2nc3ccsc3c(=O)n2CCC(C)C)cc1 | / | 12% | / | i | i | /
SMILES | CCT modulator | TDP43 rescue | Mm-Cpn inhibitor | Abeta rescue | FUS suppressor | aSyn rescue
O=C(CCS(=O)(=O)c1cc(Br)cc2c1N(C(=O)C1CC1)CC2)NCc1ccc(Cl)cc1 | / | 2% | / | i | 28µM* | /
COc1cccc(C(O)c2nc(-c3ccc4ccccc4c3)cs2)c1 (stereo not given) | 0 | 22µM* | / | i | ? | ?
O=C(OCc1nnc(-c2ccccc2)o1)c1ccc2c(c1)OCO2 | -2 | 3% | 3% | i | ? | -3%
COC(=O)[C@]12C[C@H](CC(=O)NCc3cccc(C(F)(F)F)c3)C(=O)N(Cc3ccco3)C1=C[C@H](C1CCCC1)O[C@@H]2C | / | / | / | / | 4.5µM* | /
COc1cc(C#N)ccc1OCC(=O)Nc1ccc(C)c(S(=O)(=O)N2CCOCC2)c1 | -1 | 9% | -2% | i | i | 1%
CCOC(=O)c1cnc2ccc(OCC)cc2c1N1CCN(c2ccccc2OC)CC1 | 0 | 35µM* | -4% | i | i | 8%
Cn1nc(C(=O)N2CCN(c3ccc(F)cc3)CC2)c2c1-c1ccccc1SC2 | / | -12% | / | i | i | /
c1ccc(Nc2nc(-c3cccs3)cs2)nc1 | 1 | 35µM* | -4% | i | i | -21%
Cc1ccc(-c2nc3ccccc3c(=O)n2O)cc1 | 1 | -40% | 0% | i | i | 20µM*
C[C@@H]1CN([C@H](C)CO)C(=O)c2cc(NC(=O)Nc3ccc(C(F)(F)F)cc3)ccc2O[C@H]1CN(C)S(=O)(=O)c1cccs1 | 1 | 15% | 2% | i | 10µM* | 0%
S=C(NCc1ccc2[nH]c3c(c2c1)CCCC3)Nc1ccccc1 | 0 | 18µM* | -1% | ? | i | ?
CCn1c(SCc2nc(-c3ccccc3)no2)nnc1-c1ccco1 | 1 | 18µM* | 1% | i | i | 2%
O=C(/C=C/Nc1ccccc1)c1ccccc1 | 0 | 20% | -1% | i | i | -10%
CCCC[n+]1c(/C=C/c2ccc(N(C)C)cc2)sc2ccccc21 | / | / | / | / | / | -56%
C[C@H](CO)N1C[C@H](C)[C@@H](CN(C)C(=O)Nc2ccc3c(c2)OCO3)Oc2c(NC(=O)Nc3ccc(C(F)(F)F)cc3)cccc2C1=O | -4 | 4% | -1% | i | 22µM* | -12%
COc1ccc(C(=O)OCc2cc(=O)n3c(C)csc3n2)cc1F | 1 | 15% | -4% | i | / | 7%
CN(C)c1ccc(NC(=O)C2C3C=CC(C3)C2C(=O)O)cc1 (stereo not given) | -2 | -20% | 25µM* | i | i | -13%
Cc1cccnc1Nc1nc(-c2ccccn2)cs1 | -1 | ? | -1% | i | i | ?
CCOc1ccc(Nc2ncnc3c2nc2n3CCCCC2)cc1 | / | 13µM* | / | i | i | /
Cc1cccc(OCCn2c(-c3ccco3)nc3ccccc32)c1 | -1 | 11µM* | -1% | i | i | -8%
O=C(C1CCN(c2ncnc3c2nc2n3CCCCC2)CC1)N1CCN(c2ccccc2F)CC1 | -1 | 28% | 1% | i | i | 1%
CC(=O)Nc1cc(C(=O)NCc2ccc(C)cc2)ccc1Sc1ccc(C)cc1 | / | 20µM* | / | i | ? | /
O=C(Nc1cccc(NC(=O)c2c(F)cccc2F)n1)c1c(F)cccc1F | -1 | 0% | -1% | i | i | -21%
Cc1cc(C(=O)CSc2nnnn2C)c(C)n1CCc1ccc(F)cc1 | -2 | 15% | 0% | ? | i | 1%
